In the supplement of paper PMC12067093, “Discovery and optimisation of a covalent ligand for TRIM25 and its application to targeted protein ubiquitination” (Chemical Science, 2025):
About 21,000 targets were measured; listed, in parts, are those with the largest changes and a random draw of the rest.

Compound: CC1Cc2ccccc2N1C(=O)C1CCCN(C1)C(=O)CCl (mixture of isomers) [TRIM25 ligand 11 (diastereomer mixture)]
Experiment: probe-labelled cysteine peptide fold change vs DMSO (competition) (log2 fold change); higher = less target engagement (more negative = stronger competition)
Conditions: THP-1, incubation time: 4 h
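Further: competitive chemoproteomic profiling in live THP-1 cells with an iodoacetamide desthiobiotin (IA-DTB) probe, comparing probe-labelled peptide intensities in compound-treated cells against DMSO-treated controls.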

Target | probe-labelled cysteine peptide fold change (10 µM) | probe-labelled cysteine peptide fold change (50 µM)
MDN1_Q9NU22_4604_HLFFSQSCSLLVR (UniProt Q9NU22) | 0.142 | 0.423
MAVS_Q7Z434_33_NFSNFCNVDVVEILPYLPCLTAR (UniProt Q7Z434) | 0.142 | 0.343
MYADM_Q96S97_279_SRDVSCSR (UniProt Q96S97) | 1.04 | 1.29
MCM3AP_O60318_439_SESTDSLGGLSPSEVTAIQCK (UniProt O60318) | -0.0427 | -0.262
LYAR_Q9NX58_30_NCECLSCIDCGK (UniProt Q9NX58) | -0.0598 | -0.0603
MED14_O60244_1433_QGECTIFAAVR (UniProt O60244) | 0.177 | 0.249
MAP4K1_Q92918_334+335_SSSLGIPDADCCR (UniProt Q92918) | -0.0222 | -0.126
MDN1_Q9NU22_3690_LLGSQLLACTLSHNTLFGEAPSDLMVKPDGPYDFYQHPNVPEAR (UniProt Q9NU22) | 0.00494 | 0.105
MCM6_Q14566_351_NLYHNLCTSLFPTIHGNDEVK (UniProt Q14566) | 0.107 | 0.0102
MDH2_P40926_93_GCDVVVIPAGVPR (UniProt P40926) | -0.0615 | 0.0728
NCAPD3_P42695_143_CIQTLK (UniProt P42695) | 0.0922 | 0.12
MED1_Q15648_302_WTPSFSSITSANSVDLPACFFLK (UniProt Q15648) | -0.00458 | 0.123
MDN1_Q9NU22_882_LFACMNPATDVGKR (UniProt Q9NU22) | -0.0968 | -0.078
MIF_P14174_81_LLCGLLAER (UniProt P14174) | -0.156 | -0.117
